Test results taken from PubChem BioAssay.
“And” between values parts separate entries of the source, which are not always exact repeats. Equal values may be shown once. Results filed as inconclusive are left out. The source made the active and inactive calls.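 Rule for the calls, unless noted: active = normalized viability below 100% at a tested concentration; inactive = the rest.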

How the values were obtained:
[1] = growth inhibition of DIPG glioma cells, dose response, cell-based, SU-DIPG-XVII, MIPE5.0, CellTiter-Glo, qHTS (AID 1347060; cut-off not given, nearly all actives have AC50 up to about 26 µM;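 for AC50: cells exposed to compound for 48 hours before viability readout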); settings: SU-DIPG-XVII viability, CellTiter-Glo ATP luminescence
[2] = growth inhibition of DIPG glioma cells, dose response, cell-based, SU-DIPG-XIII, MIPE4.0, CellTiter-Glo, qHTS (AID 1347061; cut-off not given, nearly all actives have AC50 up to about 37 µM;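 note: cells exposed to compound for 48 hours before readout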); settings: SU-DIPG-XIII viability, CellTiter-Glo ATP luminescence
[3] = growth inhibition of DIPG glioma cells, dose response, cell-based, JHH-DIPG-1, MIPE4.0, CellTiter-Glo, qHTS (AID 1347062; cut-off not given, nearly all actives have AC50 up to about 27 µM;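 for AC50: cells exposed to compound for two days before readout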); settings: JHH-DIPG-1 viability, CellTiter-Glo ATP luminescence
[4] = growth inhibition of DIPG glioma cells, dose response, cell-based, SU-DIPG-XIII, MIPE5.0, CellTiter-Glo, qHTS (AID 1347064; cut-off not given, nearly all actives have AC50 up to about 23 µM;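 for AC50: cells exposed to compound for 48 hours before the viability read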); settings: SU-DIPG-XIII viability, CellTiter-Glo ATP luminescence
[5] = viability loss in pontine glioma line – cell-based, SU-DIPG-XXV, MIPE5.0, CellTiter-Glo, qHTS, dose response (AID 1347065; cut-off not given, nearly all actives have AC50 up to about 26 µM;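 note: cells exposed to compound for 48 hours before ATP readout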); settings: CellTiter-Glo ATP luminescence
[6] = SU-DIPG-VI glioma cell viability, MIPE4.0 library, CellTiter-Glo luminescence, qHTS (AID 1347066; cut-off not given, nearly all actives have AC50 up to about 30 µM;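 note: cells exposed to compound for 48 hours before readout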); settings: CellTiter-Glo ATP luminescence
[7] = JHH-DIPG-1 glioma cell viability, MIPE5.0 library, CellTiter-Glo luminescence, qHTS (AID 1347067; cut-off not given, nearly all actives have AC50 up to about 26 µM;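 note: cells exposed to compound for 48 hours before readout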); settings: JHH-DIPG-1 glioma viability, CellTiter-Glo ATP luminescence
[8] = modifiers of HSF1 nuclear foci, imaging, Selleck Cancer Library (AID 1347162; in the data active = plate-normalised HSF1 focus index below about 0.46); settings: human cells, at 10 µM; SSMD: measured here: HSF1 foci SSMD mean; cell count: measured here: cell number; plate-normalised HSF1 focus index: stronger effect = lower value
[9] = growth inhibition of DIPG glioma cells, dose response, cell-based, SU-DIPG-IV, MIPE4.0, CellTiter-Glo, qHTS (AID 1347063; cut-off not given, nearly all actives have AC50 up to about 30 µM;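 note: compound exposure lasted 48 hours before the viability readout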); settings: SU-DIPG-IV viability, CellTiter-Glo ATP luminescence
[10] = SU-DIPG-XXV glioma cell viability, MIPE5.0 library, qHTS (AID 1347068; cut-off not given, nearly all actives have IC50 up to about 30 µM;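 for IC50: cells exposed to compound for 48 hours before viability readout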)
[11] = sensitizers of A549 cells to miR-34 induction, primary screen, imaging, A549 dox-inducible miR-34, nuclei and caspase counts (AID 1347080;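 active = compounds whose cell count with miR-34 switched on is under 0.7 times the count with it off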); settings: A549 miR-34 inducible, Hoechst nuclei count, 48 h
[12] = survival rescue of mitochondrial mutant cells in low glucose, primary screen, MELAS cybrids, Rieske KO mouse fibroblasts, CellTiter-Glo (AID 1508586;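 active = mean z-score across replicates of 1.96 or higher in either the MELAS or the Rieske mutant cell line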;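 note: z relative to plate mean and SD of compound and empty wells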)
[13] = ovarian cancer cell viability with rucaparib, profiling panel, oncology-focused library, rucaparib conditional (AID 1508598); settings: patient-derived ovarian cancer cells, CellTiter-Glo viability, 144 h, stronger effect = lower value
[14] = LFS_MB_P medulloblastoma growth inhibition, cell-based, chromothripsis tumors, cisplatin or BGB combos (AID 1671449; in the data active = inhibition above about 80%;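 note: cells exposed for 96 hours; 0% = vehicle DMSO and 100% = killing by high DMSO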); settings: LFS_MB_P medulloblastoma cells
[15] = HDN33 neuroblastoma growth inhibition, cell-based, chromothripsis tumors, cisplatin or BGB combos (AID 1671450; in the data active = inhibition above about 80%;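 note: cells exposed to compound for four days; 0% = vehicle DMSO and 100% = cell killing by high DMSO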); settings: HDN33 neuroblastoma cells, stronger effect = higher value

C[C@]12CC[C@H](O)CC1=CC[C@@H]1[C@@H]2CC[C@]2(C)C(c3cccnc3)=CC[C@@H]12
inactive: outcome [1] | outcome [2] | outcome [3] | outcome [4] | outcome [5] | outcome [6] | outcome [7] | plate-normalised HSF1 focus index [8] 1.06
7310: cell count [8]
1.68: SSMD [8]

CC(=O)Nc1ccc([C@H](C)C(=O)Nc2ncc(C(C)C)s2)cc1
active: AC50 [1] 0.934 µM | AC50 [2] 4.69 µM | AC50 [9] 2.64 µM | AC50 [4] 2.95 µM | AC50 [5] 1.86 µM | AC50 [7] 3.32 µM | IC50 [10] 2.95 µM

Nc1nc(NCCNc2ncc(-n3ccnc3)c(-c3ccc(Cl)cc3Cl)n2)ccc1[N+](=O)[O-]
inactive: outcome [2] | outcome [10]
active: AC50 [1] 11.8 µM | AC50 [9] 5.26 µM | AC50 [4] 13.2 µM | AC50 [5] 8.33 µM | AC50 [7] 11.8 µM

CC1(C)S[C@H]2[C@H](NC(=O)[C@@H](N)c3ccc(O)cc3)C(=O)N2[C@H]1C(=O)O
inactive: outcome [1] | outcome [5] | outcome [6] | outcome [7] | outcome [10]
active: AC50 [2] 23.5 µM | AC50 [3] 1.32 µM

Cc1cc(Nc2nc(N[C@@H](C)c3ccc(F)cc3)c(C#N)cc2F)n[nH]1
active: AC50 [1] 0.934 µM | AC50 [2] 20.9 µM | AC50 [9] 5.9 µM | AC50 [4] 4.68 µM | AC50 [5] 1.32 µM | AC50 [6] 23.5 µM | AC50 [7] 5.9 µM | IC50 [10] 5.25 µM

O=C(c1cc(Cc2n[nH]c(=O)c3ccccc23)ccc1F)N1CCN(C(=O)C2CC2)CC1
inactive: outcome [3] | outcome [4] | outcome [6] | outcome [7] | outcome [10] | fold change ([11]; stronger effect = lower value, cell number ratio, induced over uninduced) 0.871 | plate-normalised HSF1 focus index [8] 1.13 | z-score ([12]; MELAS cybrid survival, CellTiter-Glo 48 h, stronger effect = higher value) -0.516 | viability ([13]; at 0.000305 µM, OCI-C5x cells, with rucaparib 10 µM, 100% = cells with rucaparib alone) 125% | viability ([13]; at 0.000305 µM, OCI-C5x cells, without rucaparib) 123% | viability ([13]; at 0.000305 µM, OCI-P5x cells, without rucaparib) 101% | viability ([13]; at 0.00122 µM, OCI-C5x cells, with rucaparib 10 µM, 100% = cells with rucaparib alone) 132% | viability ([13]; at 0.00122 µM, OCI-C5x cells, without rucaparib) 122% | viability ([13]; at 0.00122 µM, OCI-P5x cells, with rucaparib 20 µM, 100% = cells with rucaparib alone) 104% | viability ([13]; at 0.00488 µM, OCI-C5x cells, with rucaparib 10 µM, 100% = cells with rucaparib alone) 128% | viability ([13]; at 0.00488 µM, OCI-C5x cells, without rucaparib) 120% | viability ([13]; at 0.00488 µM, OCI-P5x cells, with rucaparib 20 µM, 100% = cells with rucaparib alone) 101% | viability ([13]; at 0.0195 µM, OCI-C5x cells, with rucaparib 10 µM, 100% = cells with rucaparib alone) 114% | viability ([13]; at 0.0195 µM, OCI-C5x cells, without rucaparib) 123% | viability ([13]; at 0.0781 µM, OCI-C5x cells, with rucaparib 10 µM, 100% = cells with rucaparib alone) 118% | viability ([13]; at 0.0781 µM, OCI-C5x cells, without rucaparib) 119% | viability ([13]; at 0.0781 µM, OCI-P5x cells, with rucaparib 20 µM, 100% = cells with rucaparib alone) 104% | viability ([13]; at 0.313 µM, OCI-C5x cells, with rucaparib 10 µM, 100% = cells with rucaparib alone) 118% | viability ([13]; at 0.313 µM, OCI-C5x cells, without rucaparib) 123% | viability ([13]; at 1.25 µM, OCI-C5x cells, with rucaparib 10 µM, 100% = cells with rucaparib alone) 123% | viability ([13]; at 1.25 µM, OCI-C5x cells, without rucaparib) 117% | viability ([13]; at 5 µM, OCI-C5x cells, with rucaparib 10 µM, 100% = cells with rucaparib alone) 105% | viability ([13]; at 5 µM, OCI-C5x cells, without rucaparib) 115% | inhibition ([14]; at 0.5 µM, stronger effect = higher value) -24.7% and -29.1% | inhibition ([15]; at 0.5 µM) 9.6% and 3.35%
12.4% and 7.9%: inhibition ([15]; measured here: with cisplatin IC20 combination, at 0.5 µM)
5380: cell count ([11]; measured here: total cells without miR-34 induction)
2.16: SSMD [8]
14.5% and 9.24%: inhibition ([15]; BGB combo, at 5 µM)
4680: cell count ([11]; measured here: total cells with miR-34 induction, stronger effect = lower value)
-41.7% and -35.8%: inhibition ([14]; measured here: combination with cisplatin, at 0.5 µM, stronger effect = higher value)
-26.5% and -12.3%: inhibition ([14]; measured here: combination with BGB IC20, at 0.005 µM)
1.53: fold change ([11]; measured here: relative caspase fold change +Dox/-Dox)
34.3% and 41.4%: inhibition ([15]; cisplatin combo, at 5 µM)
-43.9% and -38.7%: inhibition ([14]; measured here: combination with cisplatin, at 5 µM, stronger effect = higher value)
-9.06% and -12.6%: inhibition ([14]; measured here: combination with BGB IC40, at 0.005 µM)
7320: cell count [8]
5.51% and -1.25%: inhibition ([15]; measured here: with BGB IC20 combination, at 0.5 µM)
0.876: z-score ([12]; Rieske KO mouse fibroblast survival, CellTiter-Glo 72 h)
33% and 44.4%: inhibition ([15]; single agent, at 5 µM)
-0.874% and -8.68%: inhibition ([14]; measured here: combination with BGB IC40, at 0.05 µM)
active: AC50 [1] 20.9 µM | AC50 [2] 18.7 µM | viability ([13]; at 0.000305 µM, OCI-P5x cells, with rucaparib 20 µM, 100% = cells with rucaparib alone) 96.5% | viability ([13]; at 0.00122 µM, OCI-P5x cells, without rucaparib) 97% | viability ([13]; at 0.00488 µM, OCI-P5x cells, without rucaparib) 92.4% | viability ([13]; at 0.0195 µM, OCI-P5x cells, with rucaparib 20 µM, 100% = cells with rucaparib alone) 96.5% | viability ([13]; at 0.0195 µM, OCI-P5x cells, without rucaparib) 87.9% | viability ([13]; at 0.0781 µM, OCI-P5x cells, without rucaparib) 96% | viability ([13]; at 0.313 µM, OCI-P5x cells, with rucaparib 20 µM, 100% = cells with rucaparib alone) 96.9% | viability ([13]; at 0.313 µM, OCI-P5x cells, without rucaparib) 85.5% | viability ([13]; at 1.25 µM, OCI-P5x cells, with rucaparib 20 µM, 100% = cells with rucaparib alone) 94.6% | viability ([13]; at 1.25 µM, OCI-P5x cells, without rucaparib) 75.5% | viability ([13]; at 5 µM, OCI-P5x cells, with rucaparib 20 µM, 100% = cells with rucaparib alone) 86.1% | viability ([13]; at 5 µM, OCI-P5x cells, without rucaparib) 66.2%
